Measurements from the supplement of paper PMC6555819.

Assays:
Experiment in all cases: PBM binding z-score (relative to random genomic background probes); higher = stronger binding; sequences stand for … in GC…GCGATTGACAGCGTAGAATGAAGG
[1] = system: PPARg:RXRa DBDmut IVT, anti-RXR (DBD mutation: RXRa K156A/R161A, NR concentration 270 nM, RXRa partner concentration 90 nM)
How it was run: (§1)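 On custom Agilent 4×180K arrays, double-stranded probes with 34-nt variable regions carried direct-repeat seeds, single-nucleotide variants, half-site ablations or random human genomic background. Ligand-free nuclear receptor dimers were applied for 1 h, and binding was read with antibodies against each partner (one per run). Binding z-scores come from regression-normalized fluorescence, with the random background probes as reference.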

[2] = system: PPARg:RXRa IVT, anti-PPARg (NR concentration 270 nM, RXRa partner concentration 90 nM)
How it was run: as §1

[3] = system: PPARg DBDmut:RXRa IVT, anti-PPARg (DBD mutation: PPARg1 K132A/R137A, NR concentration 270 nM, RXRa partner concentration 90 nM)
How it was run: as §1

[4] = system: PPARg DBDmut IVT, anti-PPARg (DBD mutation: PPARg1 K132A/R137A, NR concentration 270 nM)
How it was run: as §1

[5] = system: PPARg homodimer (NR concentration 180 nM)
How it was run: as §1

[6] = system: PXR:RXRa (NR concentration 270 nM, RXRa partner concentration 90 nM)
How it was run: as §1

[7] = system: PXR homodimer (NR concentration 270 nM)
How it was run: as §1

[8] = system: RARa:RXR (NR concentration 270 nM, RXRa partner concentration 90 nM)
How it was run: as §1

[9] = system: RARa homodimer (NR concentration 270 nM)
How it was run: as §1

[10] = system: RARb:RXRa (NR concentration 270 nM, RXRa partner concentration 90 nM)
How it was run: as §1

[11] = system: RARb homodimer (NR concentration 270 nM)
How it was run: as §1

[12] = system: RARg:RXRa (NR concentration 270 nM, RXRa partner concentration 90 nM)
How it was run: as §1

[13] = system: RARg homodimer (NR concentration 270 nM)
How it was run: as §1

[14] = system: RXRa DBDmut IVT, anti-RXR (DBD mutation: RXRa K156A/R161A, NR concentration 90 nM)
How it was run: as §1

[15] = system: RXRa homodimer (NR concentration 180 nM)
How it was run: as §1

[16] = system: THRa:RXRa (NR concentration 90 nM, RXRa partner concentration 90 nM)
How it was run: as §1

[17] = system: THRa homodimer (NR concentration 90 nM)
How it was run: as §1

[18] = system: VDR:RXRa (NR concentration 270 nM, RXRa partner concentration 90 nM)
How it was run: as §1

[19] = system: VDR homodimer (NR concentration 270 nM)
How it was run: as §1

Sequence	PBM binding z-score [1]	PBM binding z-score [2]	PBM binding z-score [3]	PBM binding z-score [4]	PBM binding z-score [5]	PBM binding z-score [6]	PBM binding z-score [7]	PBM binding z-score [8]	PBM binding z-score [9]	PBM binding z-score [10]	PBM binding z-score [11]	PBM binding z-score [12]	PBM binding z-score [13]	PBM binding z-score [14]	PBM binding z-score [15]	PBM binding z-score [16]	PBM binding z-score [17]	PBM binding z-score [18]	PBM binding z-score [19]
CCCGACAGGTGAAAGGTAACTCAGTCTGGTACGC	1.64	2.67	-0.316	-0.825	0.815	0.798	0.0265	1.73	0.375	1.09	0.903	1.26	0.581	-0.307	2.02	1.09	0.506	0.836	-0.0778
CGTCCAAGGTCAAAGCTCAGTGAAGAGATGACGG	3.54	3.35	0.259	-0.242	3.06	3.96	0.865	4.6	1.16	5.14	3.72	5.9	6.4	3.56	5.49	3.63	2.02	3.77	2.15
CGTCAAACTTCAAGGTAACGTAACAGAAAGCAGC	0.101	0.749	0.373	0.926	0.291	0.178	0.193	0.544	-0.134	0.507	0.274	0.163	0.537	0.306	0.376	1.73	1.11	0.0642	-0.0172
GTACCAAGGTGAATAGGTCGTAGATGAGTAGGCG	1.69	2.84	-0.433	-0.143	0.982	0.659	-0.144	1.8	0.467	2.17	1.92	2.94	1.61	-0.478	2.18	1.83	0.42	0.667	0.204
ATCTCTAGGTAAAGATAGTTCAGCGAATGCAAAT	2.37	1.47	0.72	1.31	0.488	0.995	0.643	0.739	1.34	0.964	1.42	0.793	0.971	-0.00603	0.377	0.867	-0.0177	1.08	0.508
GGGACTGGGGCAAAGCAGGTTACCATAAGGTTGG	4.85	5.97	0.631	0.017	1.03	1.21	0.82	1.18	-0.119	1.39	1.75	0.941	0.994	-1.03	0.55	3.3	1.32	0.732	0.624
CCGACTGGGGCAGACAGGTTACCATACCATCCGG	1.38	1.47	0.134	-1.89	-0.172	-0.453	-0.382	-0.441	-0.217	0.69	0.849	0.341	0.456	-0.96	0.238	-0.0397	0.0396	-0.343	-0.23
TGAATGAGGTTATCAGATCAGGGAACGTTGCAAA	1.59	2.2	0.55	-0.0543	1.69	0.942	-0.255	1.45	-0.892	1.44	0.317	1.62	1.06	0.731	1.99	2.02	0.233	1.04	0.273
ACTAGCAGGCCAAGGGTCACTCGAGATTAGTCCG	1.3	3.54	-0.0207	-0.0831	2.15	3.15	-0.376	3.97	0.545	3.48	3.75	3.93	4.02	0.801	4.28	2.45	0.0934	2.56	1.06
TAGCCTAGGTCACGCGGGCCAGTATAGTGTCGGC	2.95	4.27	-0.0213	0.00762	1.6	1.84	-0.691	3.32	-0.183	4.33	3.49	5.13	5.55	0.633	4.2	3.74	1.61	3.35	0.563
CGTCCAAGGTCAATGCTAGGTCAGGGAAAGCATT	2.8	4.06	-0.00201	-0.912	3.8	4.55	0.675	5.55	0.824	5.31	4.99	7.46	6.5	3.47	5.08	4.67	3.21	4.75	2.33
GTACCAAGTTGAATAGGTCGTTGATGAGTAGGCG	-0.264	0.17	0.192	0.767	0.638	0.225	0.216	0.609	0.578	0.926	0.758	0.982	0.525	0.103	0.719	0.151	-0.492	0.387	0.477
ATCGAAAGGTCGTGAGGTGAGAATACAGAAAGGC	0.36	2.7	1.67	0.86	1.7	3.16	0.322	4.19	0.587	4.13	3.14	4.62	3.89	1.28	5.3	3.49	1.44	3.48	0.87
CTCGAAAGGTCGGTTGAGGTGAGTTTACGGATAA	1.08	0.924	-0.565	-0.36	0.854	3.83	0.588	2.16	-0.143	3.09	2.53	2.78	2.96	1.27	2.12	4.97	1.31	3.29	2.25
ATATGTAGGTTAGCTGGGGTCAGTCAGACTAGGC	6.39	6.31	2.61	1.83	1.96	5.06	1.14	3.81	0.813	2.88	3.61	3.36	2.88	0.894	3.64	5.02	2.36	4.52	2.29
CCTATTAGTTGACCATAAGGGCAAGCGAAGCTCG	0.132	0.158	-0.0196	0.32	1.47	0.536	0.56	0.913	1.9	1.65	1.9	0.986	1.05	0.414	0.645	1.75	1.08	0.92	0.847
CCGACCGGGGCATAAGGTTACCATAAGCCAGCCC	0.165	0.416	-0.828	-1.51	0.811	0.533	-0.0926	1.79	-0.565	1.8	2	2.18	1.62	-0.289	1.68	2.57	1.66	0.666	0.0101
CGAACCAGGTCATTGACAGGACAGTGAATAGTAA	4.92	5.01	0.122	0.405	1.32	2.53	0.75	2.92	0.518	3.58	2.5	4.94	4.22	3.22	3.57	3.31	1.84	2.85	1.8
CGAACGAGGGCATGAGTTGATAACAAATGCCGAT	2.8	1.8	0.105	-0.206	0.149	0.497	0.164	0.612	-0.168	1.83	0.641	1.37	1.59	2.64	1.05	1.19	-0.0778	1.04	1.48
CCTACTGGGCCATCAGGTCATTCATATCAACGTT	4.57	4.74	0.597	0.12	1.48	1.73	1.07	1.96	0.469	2.01	2.53	1.94	1.92	0.469	1.3	3.03	3.02	1.67	2.34
GCTGCTAGGTCAGGTTGGTGAGCTAACGGGTACG	2.52	1.93	-0.822	-0.37	0.201	0.142	-0.5	0.873	-0.817	3.24	2.33	2.37	3.34	0.361	1.05	1.76	0.218	0.141	0.0347
TCTAGATGGTCAAAGGTCACACACTCGAAATGCG	3.19	5.41	1.82	1.44	5.45	6.1	1.7	7.48	3.63	4.89	4.98	7.31	5.87	1.9	8.64	3.96	1.9	5.33	2.51
CGAACTAGGTCATTGACAGGACAGTGACTAGTAA	8.03	8.27	2.04	1.38	0.886	1.81	0.0529	2.44	0.0227	3.58	2.75	4.69	4.28	2.44	2.69	2.84	0.58	2.42	1.07
CTTCCAAGGTCATAGGAGGTCAGTGAAGACAGAT	3.59	4.67	1.93	1.31	4.55	6.93	4.92	6.14	3.57	5.42	5.3	7	7.48	3.89	7.13	5.26	3.21	6.66	4.49
TAATATAGGTAAATGCTAGGTGAAAGTCCGATCT	5.57	5.11	2.14	2.14	1.2	0.298	0.623	0.771	1.52	0.389	0.28	0.642	0.601	0.344	0.568	1.4	0.419	0.36	0.275
GCTTGTAGATCTAGGTTAAGAAAGACTAAGCTAA	3.21	3.27	0.608	0.399	-1.08	-0.4	-0.246	0.0619	-0.0444	0.0938	-0.325	-0.324	-0.326	-0.252	-0.074	0.276	-0.767	-0.392	-0.721
TCATATACGTAAACAGGTGAAAGTCCGTAAGTTA	2.72	1.26	1.21	1.05	1.24	1.19	0.801	1.68	1.67	0.855	0.865	0.708	0.405	1.91	0.88	0.985	0.342	1.38	0.357
AGAATGTGGTTACCAAAGATCAGGGAAACGCTTG	0.0362	0.248	0.393	0.266	0.264	-0.353	-0.342	-0.178	-0.0425	-0.0731	-0.487	0.0233	0.17	-0.485	0.156	-0.05	-0.409	-0.233	-0.534
CGTCCAAGGTCAGCAGATCAGTGAAAGCGACGTG	2.68	2.66	0.547	-0.498	2.2	2.49	0.4	3.08	0.548	5.02	3.69	4.89	5.8	2.42	3.8	3.42	2.11	2.37	0.793
TCAGACGGGTGAAGGTAACTCAGGTACGCAGTCG	1.98	0.818	-0.457	-0.479	0.581	0.181	-0.137	0.411	-0.487	0.641	0.122	0.19	0.0578	0.65	0.866	1.28	-0.229	0.218	-0.187
